PubChem BioAssay (Tox21)
Values joined by “and” are separate entries in the source; they are usually repeats but may differ in a detail not shown here. Identical values can stand only once. Results filed as inconclusive are left out. Entries that show only a call come without a potency. Some structures have more than one record in an assay (separate samples or runs), and their calls can disagree. Active and inactive are the calls of the source. Calls come from the whole dose curve; as a rule, active = well fitted activation curve with a large enough effect in the repeat runs; inconclusive = weak or mixed curves; inactive = flat fitted curve, though single readings scatter.

assay: A CellTox Green Cytotoxicity Assay to monitor cytotoxicity in HepG2 cells - 16 hour (AID 1224876); details: CellTox Green fluorescence; series mostly up to 76.8 µM; cytotoxicity increase: at the top concentration; note: nearly all actives have a fitted effect of over 45% in size
Description: National Center for Advancing Translational Sciences [NCATS]
NIH Chemical Genomics Center [NCGC]
U.S. Environmental Protection Agency [EPA]
National Institutes of Environmental Health Sciences [NIEHS]
National Toxicology Program [NTP]
Cell-based models are critical for drug discovery. Determining the natural cytotoxic effects resulting from test compounds is an essential research activity. A CellTox Green Cytotoxicity Assay to monitor cytotoxicity in real time of continues cell culture during 40 hours of the compound treatment was used to screen Tox21 10K library compounds in HepG2 cells. CellTox Green Cytotoxicity Assay is a nonlytic, homogeneous, biofluorescent method to measure cytotoxicity in cell culture after experimental manipulation. The assay system uses a proprietary asymmetric cyanine dye that is excluded from viable cells but preferentially stains the dead cell's DNA. […] Viable cells produce no appreciable increases in fluorescence. Therefore, the fluorescence signal produced by the binding interaction with dead cell DNA is proportional to cytotoxicity.
The mixture of HepG2 cell suspension and reagents were dispensed at 600cells/6 ul/well in 1536-well tissue culture treated black solid bottom plates using a Multidrop dispenser. After the assay plates were incubated at a 37 C/5% CO2 incubator for 5 hours, 23 nL of compounds dissolved in DMSO, positive and negative controls was transferred to the assay plate by a pintool work station. The plates were incubated at 37 C for 40 hours. The fluorescence intensity were measured at 0h, 8h, 16h, 24h, 32h and 40h time points using ViewLux plate reader during compound treatment.
Potency is the fitted concentration of half-maximal effect.

Q: With NC(=O)CN1CCCC1=O as the compound, how does the Potency read?
A: inactive

Q: Which Potency does the source give for Brc1ccc(Br)cc1 here?
A: inactive

Q: For O=P(OCCCl)(OCCCl)OCCCl, which Potency is on record?
A: inactive

Q: For C=CC(Cl)CCl (stereo not given), which “cytotoxicity increase” value is on record?
A: -8.6% (inactive)

Q: With Clc1ccc(C(Cl)(Cl)Cl)cc1 as the compound, how does the Potency read?
A: inactive

Q: With Cn1c(-c2ccccc2)cc(-c2ccccc2)[n+]1C as the compound, how does the Potency read?
A: inactive

Q: Which Potency does the source give for O=[N+]([O-])/N=C1\NCCN1Cc1ccc(Cl)nc1 here?
A: inactive

Q: Which Potency does the source give for O=C1Nc2ccc(Cl)cc2C(c2ccccc2)=NC1O (stereo not given) here?
A: inactive

Q: Which Potency does the source give for CNC(=O)Oc1cccc2c1OC(C)(C)C2 here?
A: inactive

Q: Which Potency does the source give for C=C(C)C#N here?
A: inactive

Q: With CC(C)(O)C#N as the compound, how does the Potency read?
A: inactive

Q: For COP(=O)(NC(C)=O)SC (stereo not given), which Potency is on record?
A: inactive

Q: Which Potency does the source give for C[N+](C)(C)CC(=O)[O-] here?
A: inactive

Q: With CCOP(=S)(OCC)SCSC(C)(C)C as the compound, how does the Potency read?
A: inactive

Q: With CCCCCCCCCc1ccc(O)cc1 as the compound, how does the Potency read?
A: 39.3 µM (active)

Q: Which Potency does the source give for CC1CC(=O)O1 (stereo not given) here?
A: inactive

Q: With CC(C)=CC1C(C(=O)OCc2cccc(Oc3ccccc3)c2)C1(C)C (stereo not given) as the compound, how does the Potency read?
A: inactive

Q: For C[C@]12CC[C@H]3[C@@H](CCC4=CC(=O)CC[C@@H]43)[C@@H]1CC[C@@H]2O, which Potency is on record?
A: inactive

Q: With CCCCCCCCCCCCCl as the compound, how does the Potency read?
A: inactive and 13.8 µM (active)

Q: Which “cytotoxicity increase” value does the source give for CCOP(=O)(OCC)OCC here?
A: -5.15% (inactive)

Q: For COc1ccc(C=O)cc1OC, which Potency is on record?
A: inactive

Q: With CCOS(=O)(=O)OCC as the compound, how does the Potency read?
A: inactive

Q: Which Potency does the source give for C[C@]12CCC(=O)C=C1CC[C@@H]1[C@@H]2CC[C@@]2(C)[C@H]1CC[C@]2(C)O here?
A: 22.1 µM (active) and inactive

Q: For Cc1ccc(N=CN(C)C=Nc2ccc(C)cc2C)c(C)c1, which Potency is on record?
A: inactive

Q: Which Potency does the source give for O=S(=O)(O)C(F)(F)C(F)(F)C(F)(F)C(F)(F)C(F)(F)C(F)(F)C(F)(F)C(F)(F)F here?
A: 18.6 µM (active) and inactive

Q: For CCOP(=S)(OCC)SCn1c(=O)oc2cc(Cl)ccc21, which Potency is on record?
A: inactive

Q: For COc1ccc(CO)cc1, which Potency is on record?
A: inactive

Q: With NN=C(N)N as the compound, how does the Potency read?
A: inactive

Q: Which Potency does the source give for CCCCOCCOC(C)=O here?
A: inactive

Q: Which Potency does the source give for CC(C)(c1ccc(OCC2CO2)cc1)c1ccc(OCC2CO2)cc1 (stereo not given) here?
A: inactive

Q: For CC(C)(O)C(=O)Nc1ccc([N+](=O)[O-])c(C(F)(F)F)c1, which Potency is on record?
A: inactive

Q: With CCCCSP(=O)(SCCCC)SCCCC as the compound, how does the Potency read?
A: inactive

Q: With ClCC(Cl)CCl as the compound, how does the Potency read?
A: inactive

Q: For Cc1ccc([N+](=O)[O-])cc1, which Potency is on record?
A: inactive

Q: For CC(C)=CC1C(C(=O)OCN2C(=O)C3=C(CCCC3)C2=O)C1(C)C (stereo not given), which Potency is on record?
A: inactive

Q: For CC(C)(c1ccccc1)c1ccc(O)cc1, which Potency is on record?
A: 24.5 µM (active)

Q: Which Potency does the source give for CCCCOC(=O)COC(=O)c1ccccc1C(=O)OCCCC here?
A: inactive

Q: For O=C1CCCO1, which Potency is on record?
A: inactive

Q: Which Potency does the source give for CC1=C(C(=O)Nc2ccccc2)SCCO1 here?
A: inactive

Q: For CCC(=O)Nc1ccc(Cl)c(Cl)c1, which Potency is on record?
A: inactive
